# Laboratory results from PubChem BioAssay (Tox21).
# Results filed as inconclusive are left out. A call without a number means that no potency is given here. The source made the active and inactive calls. Calls follow the shape of the dose curve; as a rule, active = well fitted inhibition curve with a large enough effect in the repeat runs; inconclusive = weak or mixed curves; inactive = flat fitted curve, though single readings scatter.
# Experiment: qHTS assay to identify small molecule HDAC inhibitors (AID 1259364); also: top concentration of the series differs between compounds; nearly all actives have a fitted effect of over 45% in size
# Conditions: HCT-116 HDAC-Glo I/II luminescence, 2 h; series mostly up to 92.4 µM
# Excerpt: U.S. Tox21 Program National Center for Advancing Translational Sciences [NCATS] NIH Chemical Genomics Center [NCGC] U.S. Environmental Protection Agency [EPA] National Institutes of Environmental Health Sciences [NIEHS] National Toxicology Program [NTP] U.S. Food and Drug Administration [FDA] Tox21 Assay Overview: Histone deacetylases (HDACs) are a group of epigenetic enzymes that regulate gene expression by histone deacetylation. HDACs are capable of introducing epigenetic modifications and such aberrations contribute to the onset and progression of several human diseases, thus making HDACs a popular therapeutic target. For identifying endogenous class I/II HDAC inhibitors a homogenous, luminogenic HDAC I/II cell based assay was used to measure the relative activity of class I and II HDACs from cells. Wild type HCT-116 cells were used to screen Tox21 libraries for identifying class I/II HDAC inhibitors.
# Tox21 Assay Protocol Summary: HCT-116 cells were dispensed at 1,500 per well in 5uL of culture medium into white solid bottom 1536-well plates (Greiner Bio-One, Monroe, NC) using a Multidrop Combi (Thermo Scientific, Waltham, MA) dispenser. The assay plates were incubated at 37 C and 5% CO2 for an overnight, and then 23nL of compounds dissolved in DMSO and positive control were transferred using a Pintool station (Wako, San Diego, CA). The assay plates were incubated at 37C and 5% CO2 for 2hr. After compound treatment, 4uL of HDAC-Glo reagent (Promega Corporation, Madison, WI) was added to each well of the assay plates using Flying Reagent Dispenser (FRD, Aurora Discovery, San Diego, CA) and incubated the assay plates at room temperature for 30min. The luminescence signal was quantified using a ViewLux plate reader (Perkin Elmer, Shelton, CT).
row,Structure (SMILES),Potency
1,CCCC(=O)Cl,inactive
2,O=C(CCl)c1ccc(Cl)cc1Cl,inactive
3,C=CC(=O)OCCCCO,inactive
4,CCN(C)N=O,inactive
5,CCCCCC[N+](=O)[O-],inactive
6,CCCCNP(N)(N)=S,inactive
7,COc1nn(C(=O)NS(=O)(=O)c2ccccc2OC(F)(F)F)c(=O)n1C,inactive
8,COc1ccc(-c2ccccc2)cc1NNC(=O)OC(C)C,inactive
9,OCCCBr,inactive
10,CN1C[C@H](CNC(=O)OCc2ccccc2)C[C@@H]2c3cccc4c3c(cn4C)C[C@H]21,inactive
11,Cn1sc(Cl)cc1=O,inactive
12,ClCc1ccccc1,inactive
13,CCC(Cl)CCl (stereo not given),inactive
14,O=NN1CCCCCC1,inactive
15,COCC(C)N(C(=O)CCl)c1c(C)csc1C (stereo not given),inactive
16,S=C=NCc1ccccc1,inactive
17,NCCCNCCCN,inactive
18,COC(=O)C(Cl)C(=O)OC,inactive
19,CCOc1ccc(C(C)(C)COCc2cccc(Oc3ccccc3)c2)cc1,inactive
20,COCCOCCO,inactive

row,Structure (SMILES),Potency
1,CC(=O)c1cc2c(cc1C)C(C)(C)C(C)CC2(C)C (stereo not given),inactive
2,C=CC(C)=O,inactive
3,CCCCN=C=O,inactive
4,CCOC(=O)C(Cl)C(C)=O (stereo not given),inactive
5,COc1cc(Cl)c(OC)cc1Cl,inactive
6,CCOP(=S)(OCC)SCSCC,inactive
7,C=CC(=O)OCC(C)O (stereo not given),inactive
8,C[C@@H]1CC[C@H]2[C@@H](C)C(=O)O[C@@H]3O[C@@]4(C)CC[C@@H]1[C@]32OO4,inactive
9,O=Cc1ccc(Cl)cc1Cl,inactive
10,Cc1ccc2ccccc2c1,inactive
11,CCOC(=O)[C@]1(c2ccccc2)Oc2ccccc2[C@@H]1N,inactive
12,C=C(C#N)CCC#N,inactive
13,Clc1cccc2ccccc12,inactive
14,Cc1ccccc1CCl,inactive
15,BrCC(Br)C1CCC(Br)C(Br)C1 (stereo not given),inactive
16,O=C1CN=C(c2ccccc2)c2cc(Cl)ccc2N1CC1CC1,inactive
17,[O-][Cl+]O,inactive
18,CC(=O)[C@H]1CC[C@H]2[C@@H]3CC[C@H]4C[C@](C)(O)CC[C@]4(C)[C@H]3CC[C@]12C,inactive
19,COC(N)=O,inactive
20,CC(C)(OO)c1ccccc1,inactive
